This note sets out measurements from PubChem BioAssay (NCATS).

Records with an inconclusive call do not appear. Entries that show only a call come without a potency. Activity calls are given as the source filed them. The call rests on the fitted dose curve; in most records, active means well fitted inhibition curve with a large enough effect; inconclusive means small, poorly fitted or top-dose-only effect; inactive means flat fitted curve, though single readings scatter.
Potency means the concentration at half of the fitted maximal effect.

One experiment relates to CP269. As to the kind of experiment: qHTS profiling for inhibitors of Plasmodium falciparum proliferation (AID 504749). Further: nearly all actives have a fitted effect of over 60% in size. The note with it: P. falciparum in erythrocytes, SYBR Green DNA, 72 h; series mostly up to 28.7 µM. Summed up:
(§1)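 Parasite proliferation within erythrocytes, 72 h exposure. Endpoint: SYBR Green I fluorescence after overnight lysis at room temperature. Controls: 0.29 uM artemisinin, DMSO.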
In general terms: Quantitative high-throughput screening tests each substance at several concentrations.
As to `CN(C)[C@H]1C(=O)C(C(=O)NCN2CCCC2)=C(O)[C@]2(O)C(=O)C3=C(O)c4c(O)cccc4[C@](C)(O)[C@H]3C[C@H]12`, the Potency result is “inactive”.

With `C[C@]12CC[C@H]3c4ccc(O)cc4CC[C@@H]3[C@H]1CC[C@@H]2OC(=O)CCC1CCCC1`, the Potency entry is “inactive”.

Regarding `Cc1cn([C@H]2C[C@H](N=[N+]=[N-])[C@H](CO)O2)c(=O)[nH]c1=O`, the Potency result was “inactive”.

Consider `O=C(O)[C@@H](S)[C@H](S)C(=O)O`, for which the Potency was 6.75 µM (active).

On to `CC(C)(C)NC[C@@H](O)c1ccc(O)c(CO)n1`, for which the Potency result is “inactive”.

As for `NS(=O)(=O)c1cc2c(cc1Cl)N[C@H](Cc1ccccc1)NS2(=O)=O`, the Potency entry is “inactive”.

Another experiment relates to CP286. The description is as above. The following applies: P. falciparum in erythrocytes, SYBR Green DNA, 72 h; series mostly up to 28.7 µM. Summed up:
as §1
For the molecule `CN(C)[C@H]1C(=O)C(C(=O)NCN2CCCC2)=C(O)[C@]2(O)C(=O)C3=C(O)c4c(O)cccc4[C@](C)(O)[C@H]3C[C@H]12`, the Potency result was “inactive”.

`Cc1cn([C@H]2C[C@H](N=[N+]=[N-])[C@H](CO)O2)c(=O)[nH]c1=O`: the Potency entry was “inactive”.

`O=C(O)[C@@H](S)[C@H](S)C(=O)O`: the Potency was 7.08 µM (active).

Consider `CC(C)(C)NC[C@@H](O)c1ccc(O)c(CO)n1`, for which the Potency entry was “inactive”.

Consider `NS(=O)(=O)c1cc2c(cc1Cl)N[C@H](Cc1ccccc1)NS2(=O)=O`, for which the Potency entry was “inactive”.

Another experiment has as its system CP291. Described as above. The note with it: P. falciparum in erythrocytes, SYBR Green DNA, 72 h; series mostly up to 28.7 µM. Summed up:
as §1
`CN(C)[C@H]1C(=O)C(C(=O)NCN2CCCC2)=C(O)[C@]2(O)C(=O)C3=C(O)c4c(O)cccc4[C@](C)(O)[C@H]3C[C@H]12`: the Potency result was “inactive”.

For `C[C@]12CC[C@H]3c4ccc(O)cc4CC[C@@H]3[C@H]1CC[C@@H]2OC(=O)CCC1CCCC1`, the Potency entry is “inactive”.

Turning to `Cc1cn([C@H]2C[C@H](N=[N+]=[N-])[C@H](CO)O2)c(=O)[nH]c1=O`, the Potency result is “inactive”.

In the case of `O=C(O)[C@@H](S)[C@H](S)C(=O)O`, the Potency was 12 µM (active).

Take `CC(C)(C)NC[C@@H](O)c1ccc(O)c(CO)n1`: the Potency entry is “inactive”.

For `NS(=O)(=O)c1cc2c(cc1Cl)N[C@H](Cc1ccccc1)NS2(=O)=O`, the Potency entry was “inactive”.

The test system of a further experiment is CP297. The experiment is described as above. The note with it: P. falciparum in erythrocytes, SYBR Green DNA, 72 h; series mostly up to 28.7 µM. In short, it runs like this: as §1
Take `CN(C)[C@H]1C(=O)C(C(=O)NCN2CCCC2)=C(O)[C@]2(O)C(=O)C3=C(O)c4c(O)cccc4[C@](C)(O)[C@H]3C[C@H]12`: the Potency entry was “inactive”.

Turning to `C[C@]12CC[C@H]3c4ccc(O)cc4CC[C@@H]3[C@H]1CC[C@@H]2OC(=O)CCC1CCCC1`, the Potency entry is “inactive”.

With `Cc1cn([C@H]2C[C@H](N=[N+]=[N-])[C@H](CO)O2)c(=O)[nH]c1=O`, the Potency entry was “inactive”.

As to `O=C(O)[C@@H](S)[C@H](S)C(=O)O`, the Potency is 15.1 µM (active).

With `CC(C)(C)NC[C@@H](O)c1ccc(O)c(CO)n1`, the Potency entry is “inactive”.

In the case of `NS(=O)(=O)c1cc2c(cc1Cl)N[C@H](Cc1ccccc1)NS2(=O)=O`, the Potency result was “inactive”.

A further experiment concerns CP305. Described as above. The following applies: P. falciparum in erythrocytes, SYBR Green DNA, 72 h; series mostly up to 28.7 µM. In short, it runs like this: as §1
Regarding `CN(C)[C@H]1C(=O)C(C(=O)NCN2CCCC2)=C(O)[C@]2(O)C(=O)C3=C(O)c4c(O)cccc4[C@](C)(O)[C@H]3C[C@H]12`, the Potency entry was “inactive”.

Consider `C[C@]12CC[C@H]3c4ccc(O)cc4CC[C@@H]3[C@H]1CC[C@@H]2OC(=O)CCC1CCCC1`, for which the Potency result is “inactive”.

Take `Cc1cn([C@H]2C[C@H](N=[N+]=[N-])[C@H](CO)O2)c(=O)[nH]c1=O`: the Potency result was “inactive”.

For the molecule `O=C(O)[C@@H](S)[C@H](S)C(=O)O`, the Potency is 7.57 µM (active).

As for `CC(C)(C)NC[C@@H](O)c1ccc(O)c(CO)n1`, the Potency result is “inactive”.

As to `NS(=O)(=O)c1cc2c(cc1Cl)N[C@H](Cc1ccccc1)NS2(=O)=O`, the Potency result was “inactive”.

For another experiment, the system named is CP315. The experiment is described as above. The note with it: P. falciparum in erythrocytes, SYBR Green DNA, 72 h; series mostly up to 28.7 µM. In short, it runs like this: as §1
In the case of `CN(C)[C@H]1C(=O)C(C(=O)NCN2CCCC2)=C(O)[C@]2(O)C(=O)C3=C(O)c4c(O)cccc4[C@](C)(O)[C@H]3C[C@H]12`, the Potency entry is “inactive”.

Regarding `C[C@]12CC[C@H]3c4ccc(O)cc4CC[C@@H]3[C@H]1CC[C@@H]2OC(=O)CCC1CCCC1`, the Potency result is “inactive”.

As for `Cc1cn([C@H]2C[C@H](N=[N+]=[N-])[C@H](CO)O2)c(=O)[nH]c1=O`, the Potency result is “inactive”.

Consider `O=C(O)[C@@H](S)[C@H](S)C(=O)O`, for which the Potency was 15.1 µM (active).

Regarding `CC(C)(C)NC[C@@H](O)c1ccc(O)c(CO)n1`, the Potency result is “inactive”.

As to `NS(=O)(=O)c1cc2c(cc1Cl)N[C@H](Cc1ccccc1)NS2(=O)=O`, the Potency entry is “inactive”.

The test system of another experiment is CP325. The description is as above. The following applies: P. falciparum in erythrocytes, SYBR Green DNA, 72 h; series mostly up to 28.7 µM. In short, it runs like this:
as §1
With `CN(C)[C@H]1C(=O)C(C(=O)NCN2CCCC2)=C(O)[C@]2(O)C(=O)C3=C(O)c4c(O)cccc4[C@](C)(O)[C@H]3C[C@H]12`, the Potency result was “inactive”.

On to `C[C@]12CC[C@H]3c4ccc(O)cc4CC[C@@H]3[C@H]1CC[C@@H]2OC(=O)CCC1CCCC1`, for which the Potency result was “inactive”.

On to `Cc1cn([C@H]2C[C@H](N=[N+]=[N-])[C@H](CO)O2)c(=O)[nH]c1=O`, for which the Potency result is “inactive”.

`O=C(O)[C@@H](S)[C@H](S)C(=O)O`: the Potency was 9.53 µM (active).

`CC(C)(C)NC[C@@H](O)c1ccc(O)c(CO)n1`: the Potency result was “inactive”.

`NS(=O)(=O)c1cc2c(cc1Cl)N[C@H](Cc1ccccc1)NS2(=O)=O`: the Potency entry was “inactive”.

The subject of the next experiment is CP329. The description is as above. The following applies: P. falciparum in erythrocytes, SYBR Green DNA, 72 h; series mostly up to 28.7 µM. In short, it runs like this: as §1
For the molecule `CN(C)[C@H]1C(=O)C(C(=O)NCN2CCCC2)=C(O)[C@]2(O)C(=O)C3=C(O)c4c(O)cccc4[C@](C)(O)[C@H]3C[C@H]12`, the Potency entry was “inactive”.

Regarding `C[C@]12CC[C@H]3c4ccc(O)cc4CC[C@@H]3[C@H]1CC[C@@H]2OC(=O)CCC1CCCC1`, the Potency result was “inactive”.

As for `Cc1cn([C@H]2C[C@H](N=[N+]=[N-])[C@H](CO)O2)c(=O)[nH]c1=O`, the Potency result is “inactive”.

Take `O=C(O)[C@@H](S)[C@H](S)C(=O)O`: the Potency was 10.7 µM (active).

On to `CC(C)(C)NC[C@@H](O)c1ccc(O)c(CO)n1`, for which the Potency result is “inactive”.

Regarding `NS(=O)(=O)c1cc2c(cc1Cl)N[C@H](Cc1ccccc1)NS2(=O)=O`, the Potency result is “inactive”.
